From the supplement of paper PMC7057948, “A genome-wide approach for identification and characterisation of metabolite-inducible systems” (Nature Communications, 2020)

System: HpdR/P_H16_RS18295 3-hydroxypropanoate biosensor (pEH010)
Assay: relative induction of RFP reporter vs primary effector (background-corrected); higher = stronger activation of the biosensor
Details: inducer concentration 5 mM; 6 h; Cupriavidus necator H16; minimal medium + 0.4% gluconate
Protocol: (§1)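 C. necator H16 strains, each carrying one of 21 transcription factor/inducible promoter–mRFP biosensor plasmids, were grown in minimal medium in 96-well plates (robotic platform). Each was exposed to 46 structurally or metabolically related compounds at 5 mM at 30 °C. OD-normalised RFP fluorescence was read 6 h later and expressed as relative induction (%) = 100 × (FL compound − FL uninduced)/(FL primary inducer − FL uninduced); mean of n=4.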
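Also: RFP excited at 585 nm with emission read at 620 nm, culture medium blanks subtracted from fluorescence and absorbance prior to normalisation.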

| SMILES | relative induction of RFP reporter [%] |
| --- | --- |
| O=CC(=O)O [glyoxylate] | -0.292 |
| O=C(O)/C=C/C(=O)O [fumarate] | 0.112 |
| CCC(=O)O | 0.144 |
| O=C(O)C[C@H](O)C(=O)O [L-malate] | 0.127 |
| O=C(O)/C=C\C=C/C(=O)O [cis,cis-muconate] | 0.114 |
| O=C(O)c1cccnc1 [nicotinate] | 0.0215 |
| Oc1ccccc1O [catechol] | 0.415 |
| O=C(O)[C@@H](O)[C@@H](O)[C@H](O)[C@@H](O)C(=O)O [glucarate] | 0.059 |
| O=C(O)c1ccc(O)cc1 [4-hydroxybenzoate] | 0.357 |
| O=C(O)C(O)c1ccccc1 (configuration not stated) [mandelic acid] | 0.0419 |
| O=c1cc[nH]c(=O)[nH]1 [uracil] | 0.292 |
| O=C(O)C(O)C(=O)O [tartronic acid] | 0.0561 |

System: KynR/P_H16_RS14030 L-kynurenine biosensor (pEH136)
Assay: as above
Details: inducer concentration 5 mM; 6 h; Cupriavidus necator H16; minimal medium + 0.4% gluconate
Protocol: as §1

| SMILES | relative induction of RFP reporter [%] |
| --- | --- |
| O=CC(=O)O [glyoxylate] | -0.15 |
| CCC(=O)O [propanoate] | -0.867 |
| O=C(O)/C=C/C(=O)O [fumarate] | -0.13 |
| O=C(O)C[C@H](O)C(=O)O [L-malate] | 0.34 |
| O=C(O)/C=C\C=C/C(=O)O [cis,cis-muconate] | 0.571 |
| O=C(O)c1cccnc1 [nicotinate] | -0.289 |
| Oc1ccccc1O [catechol] | 0.704 |
| O=C(O)[C@@H](O)[C@@H](O)[C@H](O)[C@@H](O)C(=O)O [glucarate] | 0.0265 |
| O=C(O)c1ccc(O)cc1 [4-hydroxybenzoate] | -0.184 |
| O=C(O)C(O)c1ccccc1 (configuration not stated) [mandelic acid] | -0.345 |
| O=c1cc[nH]c(=O)[nH]1 [uracil] | 1.02 |
| O=C(O)C(O)C(=O)O [tartronic acid] | 0.115 |

System: NahR/P_H16_RS08125 salicylate biosensor (pEH042)
Assay: as above
Details: inducer concentration 5 mM; 6 h; Cupriavidus necator H16; minimal medium + 0.4% gluconate
Protocol: as §1

| SMILES | relative induction of RFP reporter [%] |
| --- | --- |
| O=CC(=O)O [glyoxylate] | 0.0197 |
| CCC(=O)O [propanoate] | -0.000302 |
| O=C(O)/C=C/C(=O)O [fumarate] | -0.00283 |
| O=C(O)C[C@H](O)C(=O)O [L-malate] | 0.0296 |
| O=C(O)/C=C\C=C/C(=O)O [cis,cis-muconate] | 0.022 |
| O=C(O)c1cccnc1 [nicotinate] | 0.0131 |
| Oc1ccccc1O [catechol] | 0.0978 |
| O=C(O)[C@@H](O)[C@@H](O)[C@H](O)[C@@H](O)C(=O)O [glucarate] | 0.0258 |
| O=C(O)c1ccc(O)cc1 [4-hydroxybenzoate] | 0.159 |
| O=C(O)C(O)c1ccccc1 (configuration not stated) [mandelic acid] | -0.000243 |
| O=c1cc[nH]c(=O)[nH]1 [uracil] | 0.0235 |
| O=C(O)C(O)C(=O)O [tartronic acid] | 0.00865 |

System: OapR/P_H16_RS01330 beta-alanine biosensor (pEH147)
Assay: as above
Details: inducer concentration 5 mM; 6 h; Cupriavidus necator H16; minimal medium + 0.4% gluconate
Protocol: as §1

| SMILES | relative induction of RFP reporter [%] |
| --- | --- |
| O=CC(=O)O [glyoxylate] | 0.146 |
| CCC(=O)O [propanoate] | -1.95 |
| O=C(O)/C=C/C(=O)O [fumarate] | 0.456 |
| O=C(O)C[C@H](O)C(=O)O [L-malate] | 0.168 |
| O=C(O)/C=C\C=C/C(=O)O [cis,cis-muconate] | 0.13 |
| O=C(O)c1cccnc1 [nicotinate] | -0.669 |
| Oc1ccccc1O [catechol] | -1.89 |
| O=C(O)[C@@H](O)[C@@H](O)[C@H](O)[C@@H](O)C(=O)O [glucarate] | 0.058 |
| O=C(O)c1ccc(O)cc1 [4-hydroxybenzoate] | -0.798 |
| O=C(O)C(O)c1ccccc1 (configuration not stated) [mandelic acid] | 0.364 |
| O=c1cc[nH]c(=O)[nH]1 [uracil] | 0.971 |
| O=C(O)C(O)C(=O)O [tartronic acid] | 0.0759 |

System: PcaQ/P_H16_RS30145 3,4-dihydroxybenzoate biosensor (pEH161)
Assay: as above
Details: inducer concentration 5 mM; 6 h; Cupriavidus necator H16; minimal medium + 0.4% gluconate
Protocol: as §1

| SMILES | relative induction of RFP reporter [%] |
| --- | --- |
| O=CC(=O)O [glyoxylate] | 0.0806 |
| CCC(=O)O [propanoate] | -0.275 |
| O=C(O)/C=C/C(=O)O [fumarate] | 0.0475 |
| O=C(O)C[C@H](O)C(=O)O [L-malate] | 0.148 |
| O=C(O)/C=C\C=C/C(=O)O [cis,cis-muconate] | -0.0137 |
| O=C(O)c1cccnc1 [nicotinate] | -0.0619 |
| Oc1ccccc1O [catechol] | 0.794 |
| O=C(O)[C@@H](O)[C@@H](O)[C@H](O)[C@@H](O)C(=O)O [glucarate] | 0.00441 |
| O=C(O)c1ccc(O)cc1 [4-hydroxybenzoate] | 212 |
| O=C(O)C(O)c1ccccc1 (configuration not stated) [mandelic acid] | 0.0192 |
| O=c1cc[nH]c(=O)[nH]1 [uracil] | -0.0843 |
| O=C(O)C(O)C(=O)O [tartronic acid] | -0.0557 |

System: PhgR/P_H16_RS05530 phenylglyoxylate biosensor (pEH155)
Assay: as above
Details: inducer concentration 5 mM; 6 h; Cupriavidus necator H16; minimal medium + 0.4% gluconate
Protocol: as §1

| SMILES | relative induction of RFP reporter [%] |
| --- | --- |
| CCC(=O)O [propanoate] | -0.224 |
| O=C(O)/C=C/C(=O)O [fumarate] | -0.207 |
| O=C(O)C[C@H](O)C(=O)O [L-malate] | -0.316 |
| O=C(O)/C=C\C=C/C(=O)O [cis,cis-muconate] | -0.341 |
| O=C(O)c1cccnc1 [nicotinate] | -0.587 |
| Oc1ccccc1O [catechol] | 0.769 |
| O=C(O)[C@@H](O)[C@@H](O)[C@H](O)[C@@H](O)C(=O)O [glucarate] | -0.232 |
| O=C(O)c1ccc(O)cc1 [4-hydroxybenzoate] | -0.153 |
| O=CC(=O)O | -0.587 |
| O=C(O)C(O)c1ccccc1 (configuration not stated) [mandelic acid] | -0.332 |
| O=c1cc[nH]c(=O)[nH]1 [uracil] | -0.376 |
| O=C(O)C(O)C(=O)O [tartronic acid] | -0.449 |
